Test results from PubChem BioAssay (EPA / NIEHS).
Active and inactive are the calls of the source. The calls were made as follows: active = hit-call score of the fitted dose curve at least 0.9, where 1 is the maximum; inactive = score below 0.9.

read-out: Macrophage colony-stimulating factor (MCSF), CSF1 (gene 1435); experiment: BSK_IMphg_MCSF: BioMAP Diversity Plus: IMphg Assay for Macrophage colony-stimulating factor (MCSF) Biomarker Activity (AID 2284293); details: primary human endothelial cells with macrophages
Method: BSK_IMphg is a cell-based, multiplexed-readout assay that uses venular endothelial cells and macrophages, a human vascular primary cell, with measurements taken at 24 hours after chemical dosing in a microplate: 96-well plate.BSK_IMphg_MCSF is an assay component measured in the BSK_IMphg assay. It measures M-CSF antibody related to regulation of gene expression using ELISA technology.Data from the assay component BSK_IMphg_MCSF was analyzed at the endpoint, BSK_IMphg_MCSF, in the positive analysis fitting direction relative to DMSO as the negative control and baseline of activity. Using a type of binding reporter, gain or loss-of-signal activity can be used to understand protein changes. To generalize the intended target to other relatable targets, this assay endpoint is annotated to the 'cytokine' intended target family, where the subfamily is 'colony stimulating factor'.
The levels of cell surface (or secreted, indicated by the prefix "s") biomarker endpoints were measured by ELISA. Overt cytotoxicity to cells in confluent adherent cultures (all systems other than the BT system) was assessed by measuring total protein levels using sulforhodamine B (SRB) staining in parallel cultures at the time of biomarker measurements, indicated as SRB endpoints. For proliferation assays for adherent cell types, individual cell types are cultured at sub-confluence and relative cell numbers quantified by SRB staining at time points optimized for each system (48 h: 3C and CASM3C systems; 72 h: BT and HDF3CGF systems; 96 h: SAg system). SRB was performed by staining cells with 0.1% SRB after fixation with 10% TCA and reading wells at 560 nm.Viability and proliferation of PBMC (T cells) was quantified by Alamar Blue reduction for the SAg and BT systems. For PBMC viability (referred to as PBMC Cytotoxicity within the assay endpoint names), cells were plated (75,000/well in a 96-well plate) and then chemical samples added for 1 h before addition of activators, SEB and TSST-1 (20 ng/mL final concentration each). Cells were incubated for 90 h. Then, Alamar Blue (20 uL/well) (Invitrogen, Cat DAL1100) was added for 6 h, and the plates were read with a fluorescence microplate reader at 546/580 nm (excitation/emission). For PBMC proliferation, cells were plated and activated as above but incubated for only 16 h prior to addition of Alamar Blue. Plates were read after 6 h.

Compound	outcome
NCC(F)(F)C(F)(F)C(F)(F)C(F)(F)F	inactive
OC(O)(C(F)C(O)(O)C(F)(F)F)C(F)(F)F	inactive
O=C(Cl)C(F)(F)C(F)(F)C(F)(F)C(=O)Cl	inactive
FC(F)(F)COC(OCC(F)(F)F)OCC(F)(F)F	inactive
FC(F)=C(F)C(F)(F)C(F)(F)C(F)(F)C(F)(F)C(F)(F)C(F)(F)F	inactive
C[Si](C)(C)C(F)(F)C(F)(F)C(F)(F)F	inactive
O=S(=O)(O)CCC(F)(F)C(F)(F)C(F)(F)C(F)(F)C(F)(F)C(F)(F)F	inactive
FC(F)(F)C(F)(F)C(F)(F)C(F)(F)C(F)(F)C(F)(F)I	inactive
OCCC(F)(F)C(F)(F)C(F)(F)C(F)(F)F	inactive
FC(F)C(F)(F)COCC1CO1 (stereo not given)	inactive
